High-throughput results: PubChem, several laboratories
Hits are enriched below; roughly 3.5% of the tested compounds scored in any of these assays.
Rv3671c inh = inhibits the M. tuberculosis serine protease Rv3671c; actives 0.048% (n = 320,000); P9WHR9; inhibition, % at 5.96 µM; in the data active = inhibition above about 38%;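 also: extracellular domain of Rv3671c used as enzyme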
UGM FP inh = Mtb UDP-galactopyranose mutase inhibition. actives 0.06% (n = 320,000). purified UGM, fluorescence polarization probe displacement. inhibition, % at 10 µM; in the data active = inhibition above about 10%, passing the limit was not always enough
GDH-TPI counter-1 = GDH-TPI coupled enzyme inhibition counter-screen; GDH-TPI coupled enzyme counterscreen, NADH absorbance; inhibition, % at 4.8 µM; actives 1.2% (n = 360,000); in the data active = inhibition above about 30%
Mtb betalactam = beta-lactam sensitization of Mtb H37Rv | M. tuberculosis H37Rv growth with meropenem, percent inhibition | inhibition, % at 25 µM | actives 0.27% (n = 330,000); call rule not given here;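 also: growth measured after seven days incubation then overnight dye step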
Mtb FBA inh = Mtb fructose-bisphosphate aldolase inhibition. actives 2.3% (n = 360,000). P9WQA3. purified M. tuberculosis FBA, fluorescence read-out. inhibition, % at 1 µM
Target sequence (P9WQA3 whole entry, looked up): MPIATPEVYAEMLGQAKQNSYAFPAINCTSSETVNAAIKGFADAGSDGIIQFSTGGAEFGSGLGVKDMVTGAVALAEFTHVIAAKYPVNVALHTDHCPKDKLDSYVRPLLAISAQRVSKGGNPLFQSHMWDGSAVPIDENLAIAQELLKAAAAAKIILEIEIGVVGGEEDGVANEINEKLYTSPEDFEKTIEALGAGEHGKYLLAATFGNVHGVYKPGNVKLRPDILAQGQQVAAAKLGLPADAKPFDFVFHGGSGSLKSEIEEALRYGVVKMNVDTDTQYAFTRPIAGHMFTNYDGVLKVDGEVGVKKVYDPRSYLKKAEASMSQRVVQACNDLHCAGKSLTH
Mtb FBA inh conf = confirmation of M. tuberculosis fructose-bisphosphate aldolase inhibitors; shares compounds with Mtb FBA inh; purified M. tuberculosis FBA, fluorescence read-out; inhibition, % at 1 µM; actives 78% (n = 5,600); AID 651616
GDH-TPI counter-2 = inhibits GDH-TPI coupling enzymes, flagging Mtb FBA hits; actives 81% (n = 5,600); shares compounds with Mtb FBA inh; inhibition, % at 1 µM; GDH-TPI coupled enzyme counterscreen, fluorescence; in the data active = inhibition above about 10%
A number is an active result. Rule as the data show it, unless noted: active = inhibition above about 27%; inactive = the rest.

`CC1CCCC(C)N1NC(=S)Nc1ccc(OC(F)F)cc1` (stereo not given) gave Rv3671c inh inactive, UGM FP inh inactive, GDH-TPI counter-1 inactive, Mtb betalactam inactive, Mtb FBA inh 55, Mtb FBA inh conf 60 and GDH-TPI counter-2 53.
For COc1ccc(OCC(=O)OCC(=O)NCC2CCCCC2)cc1 the results were Rv3671c inh inactive, UGM FP inh inactive, GDH-TPI counter-1 inactive, Mtb betalactam inactive and Mtb FBA inh inactive.
N#CC1=C(N)OC2=C(C(=O)CCC2)C1c1cc2c(cc1Br)OCO2 (stereo not given) was read as Rv3671c inh inactive, UGM FP inh inactive, GDH-TPI counter-1 inactive, Mtb betalactam inactive and Mtb FBA inh inactive.
For O=C(CCCCCn1c(=S)[nH]c2ccc(N3CCOCC3)cc2c1=O)NCc1ccc2c(c1)OCO2 the results were Rv3671c inh inactive, UGM FP inh inactive, GDH-TPI counter-1 inactive, Mtb betalactam inactive, Mtb FBA inh 43.9, Mtb FBA inh conf active and GDH-TPI counter-2 active.
`COCOCCn1cc(CN2CCS(=O)(=O)N(Cc3ccc(-c4ccc(OC)cc4)cc3)C(C)C2=O)nn1` (stereo not given) gave GDH-TPI counter-1 inactive and Mtb FBA inh inactive.
For Nc1cccc(-c2nc3ccc(C(=O)c4ccccc4)cc3[nH]2)c1 the results were Rv3671c inh inactive, UGM FP inh inactive, GDH-TPI counter-1 inactive, Mtb betalactam inactive and Mtb FBA inh inactive.
For N#CCSc1n[nH]c2nc3c(c(=O)n12)C1(CCCC1)Cc1ccccc1-3 the results were Rv3671c inh inactive, UGM FP inh inactive, GDH-TPI counter-1 inactive, Mtb betalactam inactive, Mtb FBA inh 65.8, Mtb FBA inh conf 114.7 and GDH-TPI counter-2 82.7.
For O=C(NC(=S)Nc1ccccc1O)c1ccc(-c2ccc(Cl)cc2)o1 the results were Rv3671c inh inactive, UGM FP inh inactive, GDH-TPI counter-1 inactive, Mtb betalactam inactive and Mtb FBA inh inactive.
CC1=CC(C)[C@H](/C=N/n2c(=O)[nH]c3c([nH]c4ccc(C)cc43)c2=O)C(C)C1 (stereo not given in full) was read as Rv3671c inh inactive, UGM FP inh inactive, GDH-TPI counter-1 inactive, Mtb betalactam inactive, Mtb FBA inh 53, Mtb FBA inh conf inactive and GDH-TPI counter-2 inactive.
Cc1[nH]n(-c2ccccc2)c(=O)c1C=Nc1cnc2ccccc2c1 was read as Rv3671c inh inactive, UGM FP inh inactive, GDH-TPI counter-1 inactive, Mtb betalactam inactive, Mtb FBA inh 34.0, Mtb FBA inh conf inactive and GDH-TPI counter-2 inactive.
CCOC(=O)Cn1c(C(F)(F)F)nc2nc(Cl)c(Cl)nc21 was read as GDH-TPI counter-1 inactive, Mtb FBA inh 54.5, Mtb FBA inh conf 102.5 and GDH-TPI counter-2 61.6.
`CCOCCCNC(=S)NCCCNc1nc2cc3c(cc2cc1C#N)OCO3` gave Rv3671c inh inactive, UGM FP inh inactive, GDH-TPI counter-1 inactive, Mtb betalactam inactive, Mtb FBA inh 65, Mtb FBA inh conf 188 and GDH-TPI counter-2 153.
`CN(CCC#N)C(=O)COC(=O)c1cc(Cl)cc(Cl)c1N` gave Rv3671c inh inactive, UGM FP inh inactive, GDH-TPI counter-1 inactive, Mtb betalactam inactive, Mtb FBA inh 93.1, Mtb FBA inh conf inactive and GDH-TPI counter-2 inactive.
Screening CCOP(=O)(c1ccccc1)c1nc(-c2ccccc2C)oc1NCc1ccccc1 (stereo not given) returned Rv3671c inh inactive, UGM FP inh inactive, GDH-TPI counter-1 inactive, Mtb betalactam inactive and Mtb FBA inh inactive.
COc1cccc(OCC(O)CN2CCN(CCN3C(=O)c4cccc5cccc(c45)C3=O)CC2)c1 (stereo not given) was read as Rv3671c inh inactive, UGM FP inh inactive, GDH-TPI counter-1 inactive, Mtb betalactam inactive and Mtb FBA inh inactive.
`CCOc1ccc(N2CC(C(=O)N3CCCCCC3)CC2=O)cc1` (stereo not given) gave Rv3671c inh inactive, UGM FP inh inactive, GDH-TPI counter-1 inactive, Mtb betalactam inactive and Mtb FBA inh inactive.
For COc1ccc2c(CC(=O)N[C@@H](Cc3c[nH]c4ccccc34)C(=O)O)cc(=O)oc2c1 the results were Rv3671c inh inactive, UGM FP inh inactive, GDH-TPI counter-1 inactive, Mtb betalactam inactive and Mtb FBA inh inactive.
Screening CCc1sc(C(=O)Nc2ccc(NC(C)=O)cc2)cc1C returned Rv3671c inh inactive, UGM FP inh inactive, GDH-TPI counter-1 inactive, Mtb betalactam inactive, Mtb FBA inh 27, Mtb FBA inh conf inactive and GDH-TPI counter-2 inactive.
`O=C(NCC1CC1)c1ccc2c3n(nc2c1)-c1ccc(Cl)cc1CO3` gave Rv3671c inh inactive, UGM FP inh inactive, GDH-TPI counter-1 inactive, Mtb betalactam inactive and Mtb FBA inh inactive.
